Tau ThT inhib: qHTS for Inhibitors of Tau Fibril Formation, Thioflavin T Binding | recombinant tau K18 P301L, heparin-induced fibrillization, ThT fluorescence | Potency, µM (highest dose often 57.4 µM), without a hit: at the top dose activity, negative = inhibition, most hits filed as inhibitors | 270,000 tested, 2.1% active; also: potency is read from the fitted curve at half-maximal effect; nearly all actives have a fitted effect of over 55% in size
Target sequence (P10636 561-689 P618L limits assumed): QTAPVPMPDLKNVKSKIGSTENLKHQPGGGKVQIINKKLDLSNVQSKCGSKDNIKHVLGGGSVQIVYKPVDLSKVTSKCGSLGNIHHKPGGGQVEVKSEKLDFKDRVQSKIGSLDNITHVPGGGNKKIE
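ThT emission at 510 nm, taken 1 hr after adding 30 uM dye, quantifies aggregates formed when 20 uM heparin acts on human tau K18 P301L for 6 hr at 37 C.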
G9a inh: qHTS Assay for Inhibitors of Histone Lysine Methyltransferase G9a. AID 504332, 2011. Histone-lysine N-methyltransferase EHMT2 (Homo sapiens), Q96KQ7. Potency, µM (series often up to 102 µM), for inactives: at the top dose activity, negative = inhibition, usual class: inhibitors. 350,000 tested, 8.8% active. G9a H3K9 monomethylation, AlphaScreen, 2 h; also: potency is read from the fitted curve at half-maximal effect; nearly all actives have a fitted effect of over 75% in size
Target sequence (Q96KQ7 913-1193 limits assumed): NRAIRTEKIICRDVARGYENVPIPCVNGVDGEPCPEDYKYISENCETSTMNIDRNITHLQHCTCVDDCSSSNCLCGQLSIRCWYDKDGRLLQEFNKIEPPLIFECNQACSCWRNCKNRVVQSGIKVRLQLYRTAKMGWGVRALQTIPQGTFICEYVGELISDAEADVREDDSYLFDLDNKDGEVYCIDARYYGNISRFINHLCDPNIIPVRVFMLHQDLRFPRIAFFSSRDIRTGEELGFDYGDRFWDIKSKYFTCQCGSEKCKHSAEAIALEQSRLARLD
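Methyltransferase reactions run at room temperature for 2 h (20 nM enzyme, 500 nM biotin-H3K9 peptide, 20 uM SAM) after a 15 min compound preincubation; product detected by AlphaScreen beads and anti-H3K9me1 antibody.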
FBPA coupling cs: qHTS Assay for Inhibitors of Fructose-1,6-bisphosphate Aldolase from Giardia Lamblia: Coupling assay counterscreen. coupling enzyme system counterscreen, AmpLite Red fluorescence. 290,000 tested, 0.67% active. activity change, negative = inhibition, % at 58.2 µM, hits read low. AID 2472, 2010; in the data active = activity change below about -30%
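Compounds tested against the coupling enzymes alone at 57.5 uM final; readout was AmpLite Red fluorescence (525/598 nm) after 20 min at RT.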
Tau fluor counter: Counterscreen qHTS for Inhibitors of Tau Fibril Formation, Fluorescence Polarization; AID 1463, 2008; 280,000 tested, 0.93% active; tau K18 P301L (four-repeat tau fragment) Alexa594 fluorescence, heparin fibrillization; Potency, µM (series often up to 57.7 µM), for the others: at the top dose activity change, negative = decrease; also: potency is read from the fitted curve at half-maximal effect; nearly all actives have a fitted effect of over 55% in size
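Human K18 P301L tau (15 uM unlabeled plus 0.24 uM Alexa 594-labeled, final) in 100 mM sodium acetate pH 7 was mixed with compound and 20 uM heparin and incubated 6 hr at 37 C.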
Sfp inh: qHTS Assay for Inhibitors of Bacillus subtilis Sfp phosphopantetheinyl transferase (PPTase); 310,000 tested, 3.5% active; Potency, µM, for inactives: largest response in the series, negative = inhibition, actives largely listed as inhibitors; 4'-phosphopantetheinyl transferase ffp (Bacillus subtilis), Q9F4F7; AID 1490, 2009; Biochemical Sfp PPTase activity, qHTS;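 also: the enzyme is Sfp with the accession as filed and its product quenches rhodamine fluorescence; potency is read from the fitted curve at half-maximal effect; 0% = enzyme reaction without inhibitor and -100% = no enzyme wells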
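Buffer: 50 mM Hepes-Na pH 7.6, 10 mM MgCl2, 0.01% Nonidet P-40, 0.01% BSA. Enzyme 15 nM, pre-exposed to compound 15 min; substrates then added and fluorescence change tracked over 30 min.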
Tau FP inhib: qHTS for Inhibitors of Tau Fibril Formation, Fluorescence Polarization; Microtubule-associated protein tau (Homo sapiens), P10636; AID 1468, 2008; K18 P301L tau heparin fibrillization, Alexa594 FP, 6 h; 280,000 tested, 0.39% active; Potency, µM (top dose mostly 57.7 µM), for the others: at the top dose activity, negative = inhibition, most hits filed as inhibitors; also: potency is read from the fitted curve at half-maximal effect; nearly all actives have a fitted effect of over 55% in size
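K18 P301L tau (15 uM unlabeled/0.24 uM Alexa 594-labeled, final) + compound + heparin 20 uM final; 100 mM NaOAc pH 7; 6 hr 37 C; ThT 30 uM final added, 1 hr RT; FP ex 555/em 632 nm.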
* = called active by the depositor; ? = inconclusive; . = no result given; [ ] = another dose, or the depositor's remark. In the library only some 11% were active in any assay of this set; here they are far more common. Unless noted, calls follow the shape of the dose curve; as a rule, active = well fitted curve in the direction sought with a large enough effect; inconclusive = small, poorly fitted or top-dose-only effect, or another doubt; inactive = no such curve, though single readings can be large; an effect the other way counts as inactive or inconclusive. Unless noted, % is scaled to controls: 0 for no effect and ±100 for the full control effect.

SMILES	Tau ThT inhib	G9a inh	FBPA coupling cs	Tau fluor counter	Sfp inh	Tau FP inhib
COC(=O)C1=C(C)[C@@H](O)[C@@H](C)[C@H](c2c(OC)c(OC)c(C)c(OC)c2OC)O1	-10.0%[11.5 µM]	.	0.2	-8.7%[11.6 µM]	5.7%	-9.6%[11.6 µM]
COc1cc(/C=N/NC(=O)c2ccc3c(c2)OCO3)ccc1O	.	?	-0.1	.	10.8%	.
Cc1nc(NCc2ccco2)c2c(C)c(C)sc2n1	-9.4%	8.91µM*	1.4	-9.1%	-28.1%	-4.4%
CC(C)CCNC(=O)c1cc(Sc2ccc(F)cc2F)nc2ccccc12	-13.3%	0.3%[59 µM]	.	-21.3%	.	-8.2%
CCCCNc1ccc(C(CC(N)=O)NC(=O)Cc2cccc3ccccc23)cc1[N+](=O)[O-] (stereo unspecified)	?	-8.3%[12.7 µM]	0.2	0.0%	16.1%	-5.4%
CCc1ccc(-c2cc3c(=O)n(CC(=O)N4CCCCCC4)nc(C)n3n2)cc1	.	-2.7%	1.5	.	5.1%	.
Cc1ccc(NCc2ccccc2O)cc1	-16.8%	-5.6%[2.33 µM]	-0.7	?	-4.3%	18.1%
COc1cc(OC)cc(C(=O)N2CCN(Cc3cccc(F)c3)CC2)c1	0.5%	8.91µM*	-0.5	-4.3%	-19.9%	-1.4%
Cc1ccc(OCCCCN2CCCCC2)cc1	.	-3.2%[59 µM]	-0.6	.	16.8%	.
O=C(Nc1cccn(Cc2c(F)cccc2Cl)c1=O)NC1CCCCC1	-14.6%	.	-35.2*	-15.9%	?	1.4%
CCN(CC)S(=O)(=O)c1ccc(C(=O)NCCc2cc3c(OC)ccc(OC)c3[nH]c2=O)cc1	-27.6%	13.5%	-11.5	-13.9%	6.0%	11.4%
O=C(NCCN1CCCCC1)Nc1ccc([N+](=O)[O-])cc1	.	79.4µM*	-0.4	.	6.4%	.
Cc1nnc(NC(=O)CSc2ccc(-c3ccco3)nn2)s1	?	25.1µM*	-2.4	-25.3%	25.1µM*	?
c1ccc2c(c1)nc(NC1CCCCC1)c1nncn12	1.9%	44.7µM*	-1.5	0.8%	-15.8%	8.0%
N=C1SCC(=O)N1/N=C/c1ccccc1	-6.9%	?	8.1	-8.9%	8.0%	-0.2%
O=c1[nH]nc2c3ccccc3cnn12	-5.9%	-0.1%[59 µM]	-0.6	-3.6%	8.6%	-2.3%
O=C(O)c1cc2ccccc2c(N=Nc2cccnc2)c1O	.	50.1µM*	11.7	.	7.6%	.
COC(=O)/C=C/c1ccsc1NC(C)=O	0.8%	?	0.1	-5.8%	50.1µM*	-8.2%
O=C(O)c1cccc(S(=O)(=O)Nc2ccc3oc(=O)sc3c2)c1	-13.4%	?	8.2	-2.7%	11.2µM*	-5.3%
CCOc1ccc(N2C(=O)CC(NC3CCN(C(=O)c4ccc(F)cc4)CC3)C2=O)cc1 (stereo unspecified)	.	12.6µM*	1.9	.	2.2%	.
O=C(O)CC(NCc1ccco1)C(=O)OCCCl (stereo unspecified)	-4.0%	7.94µM*	-5.0	1.3%	-46.1%	8.7%

High-throughput results: PubChem BioAssay, National Center for Advancing Translational Sciences (NCATS)
